{"source": "paper PMC6602471", "note": "Over roughly 1,300 sequences, “log fluorescence intensity” has its median near 8.9; the highest 2% begin near 13. Only a selection was taken, and the highest values are over-represented in it overall."}
{"molecular_target": "T1, ELK1 (Homo sapiens, UniProt P19419 1-428)", "T1 sequence": "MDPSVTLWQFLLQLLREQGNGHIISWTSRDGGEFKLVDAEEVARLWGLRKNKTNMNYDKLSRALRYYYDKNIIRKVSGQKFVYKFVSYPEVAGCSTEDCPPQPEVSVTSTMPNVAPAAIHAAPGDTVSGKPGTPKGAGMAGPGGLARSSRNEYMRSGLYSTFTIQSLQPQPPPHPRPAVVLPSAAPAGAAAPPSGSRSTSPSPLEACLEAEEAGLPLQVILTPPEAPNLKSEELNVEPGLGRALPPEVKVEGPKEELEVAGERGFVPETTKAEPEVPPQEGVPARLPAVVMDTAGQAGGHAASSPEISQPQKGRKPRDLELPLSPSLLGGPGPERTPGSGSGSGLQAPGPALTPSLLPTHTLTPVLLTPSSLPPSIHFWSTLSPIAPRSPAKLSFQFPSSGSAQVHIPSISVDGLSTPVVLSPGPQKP", "assay": "custom PBM; custom protein-binding microarray; buffer, salt, pH and temperature not stated; high values mean tight binding", "conditions": "dsDNA, one strand shown"}
{"sequence": "CGGAAGTGTCGTAAACGTTGGATATCCGGTTCTTCTGTCTTGATTCGCTTGACGCTGCTG", "binding signal": "11.4 log fluorescence intensity"}
{"sequence": "GCTGCCGCGGTGCATACCCCACCGGATGTGACCCCGGTCTTGATTCGCTTGACGCTGCTG", "binding signal": "10.5 log fluorescence intensity"}
{"sequence": "GGAAAAAGGCCCCGGGTAACACCGGAAGTGGGCTTAGTCTTGATTCGCTTGACGCTGCTG", "binding signal": "12.6 log fluorescence intensity"}
{"sequence": "CAGCATAGGACTTCTTCCCTGAAGCAAGTGATAACCGTCTTGATTCGCTTGACGCTGCTG", "binding signal": "8.97 log fluorescence intensity"}
{"sequence": "TACTGATTTATATATGCGAATGCACATGAATAGACCGTCTTGATTCGCTTGACGCTGCTG", "binding signal": "8.91 log fluorescence intensity"}
{"sequence": "CGGAAGTGTCGTAAACGTCGGATATCCGGTTGTTCTGTCTTGATTCGCTTGACGCTGCTG", "binding signal": "12.5 log fluorescence intensity"}
{"sequence": "CGGAAGTGGCGTAAACGTCGGATATCCGGTTCTTCTGTCTTGATTCGCTTGACGCTGCTG", "binding signal": "12.1 log fluorescence intensity"}
{"sequence": "CGGAACTGTCGTAAACGTCGGATATCCGGTTCTTCTGTCTTGATTCGCTTGACGCTGCTG", "binding signal": "12.5 log fluorescence intensity"}
{"sequence": "GTGTATAGGATCCCATTCAACACACGTGTTAAAATGGTCTTGATTCGCTTGACGCTGCTG", "binding signal": "8.9 log fluorescence intensity"}
{"sequence": "TAAAGGGAAGACGGGTGTGGTAGTTCCGGGTATTAAGTCTTGATTCGCTTGACGCTGCTG", "binding signal": "11.2 log fluorescence intensity"}
{"sequence": "GATGAATTTCTGCCCTTATTCGCACGTGCCATAACAGTCTTGATTCGCTTGACGCTGCTG", "binding signal": "8.9 log fluorescence intensity"}
{"sequence": "TGTCGGGTAAGGGAATGTAGATCACGTGAATGAAGAGTCTTGATTCGCTTGACGCTGCTG", "binding signal": "9.1 log fluorescence intensity"}
{"sequence": "CGGAAGTGTCGTAAACTTCGGATATCCGGTTCTTCTGTCTTGATTCGCTTGACGCTGCTG", "binding signal": "12.3 log fluorescence intensity"}
{"sequence": "CTGGGACTTGACCTAACTCTGCCACGTGGGTCGTTTGTCTTGATTCGCTTGACGCTGCTG", "binding signal": "8.92 log fluorescence intensity"}
{"sequence": "CGGAAGTGTCCTAAACGTCGGATATCCGGTTCTTCTGTCTTGATTCGCTTGACGCTGCTG", "binding signal": "12.4 log fluorescence intensity"}
{"sequence": "TCCGGCTACAAGCTCCACCCACTTCAGGCCTTGTAGGTCTTGATTCGCTTGACGCTGCTG", "binding signal": "8.93 log fluorescence intensity"}
{"sequence": "TGTCAGGTAAGGGAATGTAGATCACGTGAATGAAAAGTCTTGATTCGCTTGACGCTGCTG", "binding signal": "8.9 log fluorescence intensity"}
{"sequence": "GGAAAAAGGCCCAGGGTAACTCCGGAAGTGGGCTTAGTCTTGATTCGCTTGACGCTGCTG", "binding signal": "10.4 log fluorescence intensity"}
{"sequence": "CGGAAGTCTCGTAAACGTCGGATATCCGGTTCTTCTGTCTTGATTCGCTTGACGCTGCTG", "binding signal": "12 log fluorescence intensity"}
{"sequence": "GGAAAAAGCCCCAGGGTAACACCGGAAGTGGGCTTAGTCTTGATTCGCTTGACGCTGCTG", "binding signal": "10.8 log fluorescence intensity"}
{"sequence": "CGGAAGTGTCGTAAACGTCGGATATCCGGTTCTGCTGTCTTGATTCGCTTGACGCTGCTG", "binding signal": "12.5 log fluorescence intensity"}
{"sequence": "GGAAAAAGACCCAGGGTAACACCGGAAGTGGGCTTAGTCTTGATTCGCTTGACGCTGCTG", "binding signal": "11 log fluorescence intensity"}
{"sequence": "GGAAAAAGGCCCTGGGTAACACCGGAAGTGGGCTTAGTCTTGATTCGCTTGACGCTGCTG", "binding signal": "11.1 log fluorescence intensity"}
{"sequence": "TGTCGGGTAAGGGAATGTAGATCACGTGAATGACAAGTCTTGATTCGCTTGACGCTGCTG", "binding signal": "8.94 log fluorescence intensity"}
{"sequence": "CACAGTTTTTACAGTAATGTAGCACGCGTAACTCCTGTCTTGATTCGCTTGACGCTGCTG", "binding signal": "8.91 log fluorescence intensity"}
{"sequence": "GTGTATAGGATCCCATCCAACACACGGGTTAAAATGGTCTTGATTCGCTTGACGCTGCTG", "binding signal": "8.95 log fluorescence intensity"}
{"sequence": "CAGCATAGGACTTCTTCCCTGAAGAAATTGATAACCGTCTTGATTCGCTTGACGCTGCTG", "binding signal": "8.96 log fluorescence intensity"}
{"sequence": "CGGAAGTGTCGTAAACGTCGGATATCCGGTCCTTCTGTCTTGATTCGCTTGACGCTGCTG", "binding signal": "12.6 log fluorescence intensity"}
{"sequence": "TAAAGGGAAGACGGTTGTGGTACTTCCGGGTATTAAGTCTTGATTCGCTTGACGCTGCTG", "binding signal": "12 log fluorescence intensity"}
{"sequence": "CTGGGACTTGACCCAACTCTGCCGCGTGGGTCGTTTGTCTTGATTCGCTTGACGCTGCTG", "binding signal": "8.91 log fluorescence intensity"}
{"sequence": "GTGTATAGGATCCCATCCAACACACGTGATAAAATGGTCTTGATTCGCTTGACGCTGCTG", "binding signal": "8.94 log fluorescence intensity"}
{"sequence": "CGGAAGTGTCGTAAACGTCGGATATCCGGTTCTTCGGTCTTGATTCGCTTGACGCTGCTG", "binding signal": "12.4 log fluorescence intensity"}
{"sequence": "CAGAAGTGTCGTAAACGTCGGATATCCGGTTCTTCTGTCTTGATTCGCTTGACGCTGCTG", "binding signal": "12.6 log fluorescence intensity"}
{"sequence": "TACTGACTTCTATATGCGAATGCACATGAATAGACCGTCTTGATTCGCTTGACGCTGCTG", "binding signal": "8.96 log fluorescence intensity"}
{"sequence": "CGGAAGTGTCGTAAACGTCGGATATCCGGTTCTCCTGTCTTGATTCGCTTGACGCTGCTG", "binding signal": "12.6 log fluorescence intensity"}
{"sequence": "TAAAGGGAAGACGGTTGTGGTAGATCCGGGTATTAAGTCTTGATTCGCTTGACGCTGCTG", "binding signal": "9.61 log fluorescence intensity"}
{"sequence": "TCCGGCTACCAGCGCCACCCACTTCAGGCCTTGTAGGTCTTGATTCGCTTGACGCTGCTG", "binding signal": "8.91 log fluorescence intensity"}
{"sequence": "CGGAAGTGTCGTAAACGTCGGATATCCGGTTCTTCCGTCTTGATTCGCTTGACGCTGCTG", "binding signal": "13 log fluorescence intensity"}
{"sequence": "CGGAAGTGTCGTGAACGTCGGATATCCGGTTCTTCTGTCTTGATTCGCTTGACGCTGCTG", "binding signal": "11.8 log fluorescence intensity"}
{"sequence": "CGGAAGTGTCGTAAACGTCGGATATCCGGTTCGTCTGTCTTGATTCGCTTGACGCTGCTG", "binding signal": "12.4 log fluorescence intensity"}
{"sequence": "CGGAAGTGTCGTAAACGGCGGATATCCGGTTCTTCTGTCTTGATTCGCTTGACGCTGCTG", "binding signal": "12.6 log fluorescence intensity"}
{"sequence": "GGAAAAAGGCCCAGGGTAACACAGGAAGTGGGCTTAGTCTTGATTCGCTTGACGCTGCTG", "binding signal": "9.55 log fluorescence intensity"}
{"sequence": "GGAAAAAGGCACAGGGTAACACCGGAAGTGGGCTTAGTCTTGATTCGCTTGACGCTGCTG", "binding signal": "11 log fluorescence intensity"}
{"sequence": "GGAAAAAGGCCCAGGGTAACCCCGGAAGTGGGCTTAGTCTTGATTCGCTTGACGCTGCTG", "binding signal": "10.5 log fluorescence intensity"}
{"sequence": "TCCGGCTACCAGCTCCACCCACTTCAGGCCTTGTCGGTCTTGATTCGCTTGACGCTGCTG", "binding signal": "9.01 log fluorescence intensity"}
{"sequence": "GGGAAGTGTCGTAAACGTCGGATATCCGGTTCTTCTGTCTTGATTCGCTTGACGCTGCTG", "binding signal": "12.6 log fluorescence intensity"}
{"sequence": "TCCGGCTACCAGGTCCACCCACTTCAGGCCTTGTAGGTCTTGATTCGCTTGACGCTGCTG", "binding signal": "8.9 log fluorescence intensity"}
{"sequence": "GATTAATATCTGCCCTTATTCGCACGTGCCATAACAGTCTTGATTCGCTTGACGCTGCTG", "binding signal": "8.95 log fluorescence intensity"}
{"sequence": "GTGTATGGGATCCCATCCAACACACGTGTTAAAATGGTCTTGATTCGCTTGACGCTGCTG", "binding signal": "9.12 log fluorescence intensity"}
{"sequence": "CTGAAGTGTCGTAAACGTCGGATATCCGGTTCTTCTGTCTTGATTCGCTTGACGCTGCTG", "binding signal": "12.3 log fluorescence intensity"}
{"sequence": "GGAAAAAGGCCCAGGGTAACACCGGAATTGGGCTTAGTCTTGATTCGCTTGACGCTGCTG", "binding signal": "9.46 log fluorescence intensity"}
{"sequence": "CACAATATTTACAGTAATGTAGCACGCGTAACTCCTGTCTTGATTCGCTTGACGCTGCTG", "binding signal": "8.95 log fluorescence intensity"}
